Laboratory results reported in PubChem BioAssay (NCI).
“And” between values parts separate entries of the source, which are not always exact repeats. Equal entries are not always repeated. About 79,000 compounds went through this panel and 15% of them were active in at least one assay; those are over-represented in the sample as a whole. More than one record can exist for a structure, and the calls need not agree. The source made the active and inactive calls. No stated cut-off is given here; in the data, active means growth inhibition above about 70%; inactive means the rest.

Assays:
[1] = NCI Yeast Anticancer Drug Screen. Data for the rad52 strain (AID 147);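 further: 0% = growth of vehicle-treated control cultures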; conditions: S. cerevisiae rad52 mutant growth inhibition, stronger effect = higher value
Method in brief: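 The repair-mutant yeast strain was incubated with compounds, then growth was read and inhibition derived relative to vehicle.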

[2] = NCI Yeast Anticancer Drug Screen. Data for the wt1 strain (AID 149);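 further: 0% = growth of vehicle-treated wt1 cultures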; conditions: S. cerevisiae wt1 strain (SPY 50644) growth inhibition, stronger effect = higher value
Method in brief: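 wt1 strain grown with compound or vehicle; inhibition taken from the growth difference.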

[3] = NCI Yeast Anticancer Drug Screen. Data for the rad50EPP+ strain (AID 151);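 further: 0% = growth of vehicle-treated control cultures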; conditions: S. cerevisiae rad50 mutant strain, stronger effect = higher value
Method in brief: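 Vehicle-normalised growth inhibition; rad50EPP+ yeast strain, altered in DNA damage repair, compound-treated.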

[4] = NCI Yeast Anticancer Drug Screen. Data for the mgt1 strain (AID 153); conditions: S. cerevisiae mgt1 mutant growth inhibition, stronger effect = higher value
Method in brief: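 Vehicle-normalized growth inhibition is determined in mgt1 yeast, a strain selected for a defined alteration in DNA repair or cell cycle control.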

[5] = NCI Yeast Anticancer Drug Screen. Data for the rad50 strain (AID 155);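 further: 0% = growth of vehicle-only cultures of the same strain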; conditions: S. cerevisiae rad50 strain growth inhibition, stronger effect = higher value
Method in brief: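 DNA repair mutant yeast, compound exposure, growth read-out; inhibition is taken relative to vehicle.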

[6] = NCI Yeast Anticancer Drug Screen. Data for the mec2-1 strain (AID 157); conditions: S. cerevisiae mec2-1 strain, stronger effect = higher value
Method in brief: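 Mutant yeast (mec2-1) grown with compound; growth inhibition relative to vehicle control reported.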

[7] = NCI Yeast Anticancer Drug Screen. Data for the sgs1 mgt1 strain (AID 161);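 further: 0% = growth of cultures given vehicle only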; conditions: S. cerevisiae sgs1 mgt1 strain, stronger effect = higher value
Method in brief: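 Percent growth inhibition was derived by comparing compound-exposed mutant yeast with vehicle-exposed cultures. The strain carries alterations in DNA damage repair.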

[8] = NCI Yeast Anticancer Drug Screen. Data for the CLN2oe strain (AID 163);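 further: 0% = growth of vehicle-only control cultures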; conditions: S. cerevisiae CLN2oe strain, stronger effect = higher value
Method in brief: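 Compounds are applied to yeast harbouring a defined cell-cycle control change; reduced growth compared with vehicle-treated controls gives the value.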

[9] = NCI Yeast Anticancer Drug Screen. Data for the cln2 rad14 strain (AID 165);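 further: 0% = growth equal to vehicle treated cultures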; conditions: S. cerevisiae cln2 rad14 strain, stronger effect = higher value
Method in brief: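 Readout is yeast growth inhibition versus vehicle-treated controls, using a strain with cln2 and rad14 alterations exposed to compound.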

[10] = NCI Yeast Anticancer Drug Screen. Data for the bub3 strain (AID 167); conditions: S. cerevisiae bub3 mutant strain, stronger effect = higher value
Method in brief: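 In this screen, a yeast mutant lacking normal mitotic checkpoint function is challenged with compound. Relative growth versus vehicle gives the inhibition value.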

[11] = NCI Yeast Anticancer Drug Screen. Data for the wt2 strain (AID 169);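 further: 0% = growth of vehicle-treated yeast cultures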; conditions: S. cerevisiae wt2 strain growth inhibition, stronger effect = higher value
Method in brief: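 Against vehicle-treated controls, the growth of yeast exposed to each compound was compared, and the inhibition was recorded.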

[12] = NCI Yeast Anticancer Drug Screen. Data for the mlh1 strain (AID 171);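 further: 0% = growth of vehicle-treated control cultures of the same strain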; conditions: S. cerevisiae mlh1 strain growth inhibition, stronger effect = higher value
Method in brief: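 Measured: yeast growth. Reference: vehicle-treated controls. Organism: strain with a defined alteration affecting DNA damage repair or cell cycle control, treated with compound.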

[13] = NCI Yeast Anticancer Drug Screen. Data for the sgs1 strain (AID 173);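 further: 0% = growth of vehicle-only control cultures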; conditions: S. cerevisiae sgs1 mutant, stronger effect = higher value
Method in brief: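 Each compound was added to cultures of the altered yeast strain. Growth was recorded, and inhibition was derived by comparison with vehicle controls.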

[14] = NCI Yeast Anticancer Drug Screen. Data for the mlh1 rad18 strain (AID 175); conditions: S. cerevisiae mlh1 rad18 strain growth inhibition, stronger effect = higher value
Method in brief: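 Genetically defined yeast (DNA repair-deficient) exposed to compounds; growth inhibition determined relative to vehicle.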

[15] = NCI Yeast Anticancer Drug Screen. Data for the rad18 strain (AID 177); conditions: S. cerevisiae rad18 mutant growth inhibition, stronger effect = higher value
Method in brief: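 Vehicle-treated cultures served as the baseline for scoring compound-induced growth inhibition in DNA-repair-mutant yeast.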

[16] = NCI Yeast Anticancer Drug Screen. Data for the rad14 strain (AID 159);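 further: 0% = growth of vehicle-treated control cultures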; conditions: S. cerevisiae rad14 strain growth inhibition, stronger effect = higher value
Method in brief: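 DNA repair-defective yeast, compound-exposed; % growth inhibition derived by comparison with vehicle-treated controls.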

[17] = at 5.0 µM (retest, dose inferred, filed as 0.5)
[18] = at 50.0 µM (retest, dose inferred, filed as 5.0)

Measured: growth inhibition

O=C(C[n+]1ccc2ccccc2c1)c1ccc2ccccc2c1
-10% (inactive) and 71.2% (active): [9]; at 50.0 µM
-28.4% (inactive) and 85.2% (active): [5]; at 50.0 µM
-32.4% (inactive) and 71.7% (active): [10]; at 50.0 µM
inactive: [1]; at 1.2 µM 10% | [1]; at 3.7 µM -1% | [1]; at 11.0 µM 7% | [1]; at 33.0 µM 20% | [2]; at 1.2 µM -6% | [2]; at 3.7 µM -17% | [2]; at 11.0 µM -24% | [2]; at 33.0 µM -22% | [3]; at 1.2 µM -19% | [3]; at 3.7 µM -42% | [3]; at 11.0 µM -35% | [3]; at 33.0 µM -20% | [4]; at 1.2 µM -18% | [4]; at 3.7 µM -7% | [4]; at 11.0 µM -32% | [4]; at 33.0 µM -13% | [5]; at 1.2 µM -20% | [5]; at 3.7 µM -26% | [5]; [17] 51% | [5]; at 11.0 µM -30% | [5]; at 33.0 µM -7% | [6]; at 1.2 µM -37% | [6]; at 3.7 µM -23% | [6]; [17] 64% | [6]; at 11.0 µM -77% | [6]; at 33.0 µM -41% | [6]; at 50.0 µM -5.2% and 39.1% | [7]; [17] -46% | [7]; at 50.0 µM -9.25% and 61.6% | [8]; at 1.2 µM 8% | [8]; at 3.7 µM -9% | [8]; at 11.0 µM 1% | [8]; at 33.0 µM 13% | [9]; [17] 19% | [10]; at 1.2 µM -19% | [10]; at 3.7 µM -12% | [10]; [17] -4% | [10]; at 11.0 µM -27% | [10]; at 33.0 µM -15% | [10]; [18] 51% | [11]; at 1.2 µM -37% | [11]; at 3.7 µM -25% | [11]; at 11.0 µM -53% | [11]; at 33.0 µM -18% | [12]; at 1.2 µM -15% | [12]; at 3.7 µM -30% | [12]; at 11.0 µM -36% | [12]; at 33.0 µM -22% | [13]; at 1.2 µM -30% | [13]; at 3.7 µM -34% | [13]; at 11.0 µM -34% | [13]; at 33.0 µM -26% | [14]; [17] 68% | [14]; at 50.0 µM -11.2% and 69.5% | [15]; at 1.2 µM -21% | [15]; at 3.7 µM -24% | [15]; at 11.0 µM -15% | [15]; at 33.0 µM -3%
active: [1]; at 100.0 µM 99% | [2]; at 100.0 µM 97% | [3]; at 100.0 µM 74% | [4]; at 100.0 µM 98% | [5]; [18] 100% | [5]; at 100.0 µM 98% | [6]; [18] 99% | [6]; at 100.0 µM 98% | [7]; [18] 77% | [8]; at 100.0 µM 99% | [9]; [18] 81% | [10]; at 100.0 µM 98% | [11]; at 100.0 µM 97% | [12]; at 100.0 µM 97% | [13]; at 100.0 µM 97% | [14]; [18] 100% | [15]; at 100.0 µM 99%

O=C1c2ccccc2C(=O)c2cc(CCl)ccc21
inactive: [1]; at 1.2 µM 4% | [1]; at 3.7 µM 12% | [1]; at 11.0 µM 17% | [1]; at 33.0 µM 21% | [1]; at 100.0 µM 20% | [2]; at 1.2 µM 1% | [2]; at 3.7 µM 6% | [2]; at 11.0 µM 3% | [2]; at 33.0 µM 7% | [2]; at 100.0 µM 10% | [3]; at 1.2 µM 27% | [3]; at 3.7 µM 47% | [3]; at 11.0 µM 64% | [3]; at 33.0 µM 69% | [3]; at 100.0 µM 68% | [4]; at 1.2 µM -1% | [4]; at 3.7 µM 2% | [4]; at 11.0 µM 7% | [4]; at 33.0 µM 10% | [4]; at 100.0 µM 12% | [5]; at 1.2 µM 2% | [5]; at 3.7 µM 6% | [5]; [17] 20% | [5]; at 11.0 µM 12% | [5]; at 33.0 µM 13% | [5]; [18] 32% | [5]; at 50.0 µM 25% | [5]; at 100.0 µM 14% | [16]; at 1.2 µM 2% | [16]; at 3.7 µM 4% | [16]; at 11.0 µM 7% | [16]; at 33.0 µM 8% | [16]; at 100.0 µM 13% | [7]; [17] 15% | [7]; [18] 30% | [7]; at 50.0 µM 46.2% | [8]; at 1.2 µM -1% | [8]; at 3.7 µM -5% | [8]; at 11.0 µM 8% | [8]; at 33.0 µM 5% | [8]; at 100.0 µM 2% | [9]; [17] 4% | [9]; [18] 18% | [9]; at 50.0 µM 28% | [10]; at 1.2 µM 5% | [10]; at 3.7 µM 11% | [10]; [17] 39% | [10]; at 11.0 µM 19% | [10]; at 33.0 µM 25% | [10]; [18] 56% | [10]; at 50.0 µM 58.8% | [10]; at 100.0 µM 22% | [11]; at 1.2 µM 3% | [11]; at 3.7 µM 7% | [11]; at 11.0 µM 8% | [11]; at 33.0 µM 12% | [11]; at 100.0 µM 12% | [12]; at 1.2 µM 3% | [12]; at 3.7 µM 3% | [12]; at 11.0 µM 6%
